These results are taken from PubChem BioAssay AID488890 (Southern Research Specialized Biocontainment Screening …, 2010).

One may read the inhibition as the drop in the measured response relative to a control, in per cent.

In all, about 320,000 compounds went through this assay and about 1,300 (0.41%) were called active. Inconclusive results (about 3%) are left out. The rule behind the calls is not given here. Not all results are given here. Potency and affinity values are given separately.

The test in a line: growth inhibition of non-replicating M. tuberculosis (AID 488890).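 Note: plate controls were DMSO cells for no effect and high antibiotic wells for full effect.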 The conditions noted are these: Mycobacterium tuberculosis non-replicating, at 25 µM, stronger effect = higher value.
Regarding `CCOCC(=O)Nc1nnc(COC)s1`, the inhibition came to 9.42%.

As for `CC(=O)c1ccc(N2CCN(S(=O)(=O)c3cc4[nH]c(=O)c(=O)[nH]c4cc3C)CC2)cc1`, the inhibition is -6.88%.

Turning to `NC(=S)N/N=C/c1ccc(-c2ccc([N+](=O)[O-])cc2)o1`, the inhibition came to 63.3%.

Regarding `CCOc1cc(/C=N/Nc2nnc(C)n2N)ccc1O`, the inhibition amounted to 2.89%.

Consider `CC(C)(C)c1nnc(N/N=C/c2ccc(Br)cc2)n(N)c1=O`, for which the inhibition amounted to 12%.

As for `COc1ccc(/C=N/Nc2nnc(C)n2N)cc1OC`, the inhibition was -3.85%.

Consider `NC(=O)N/N=C/c1ccc(-c2ccc([N+](=O)[O-])cc2)o1`, for which the inhibition is 45.3%.

Consider `Cc1nnc(N/N=C/c2c(Cl)cccc2Cl)n1N`, for which the inhibition came out at 18.3%.

As to `CC1CCN(c2ccc(/C=N/n3nnnc3N)cc2[N+](=O)[O-])CC1`, the inhibition is 6.33%.

In the case of `Cc1nnc(N/N=C/c2cc([N+](=O)[O-])c(N3CCC(C)CC3)cc2N2CCC(C)CC2)n1N`, the inhibition is 37.3%.

Take `COc1ccc(N(CC(=O)NCCc2ccccc2)C(=O)CCC(=O)Nc2ccccn2)cc1`: the inhibition was -3.83%.

Take `CC(C)N(CCNC(=O)c1ccc(CS(=O)(=O)c2c(Cl)cccc2Cl)o1)Cc1ccccc1`: the inhibition came out at 15.8%.

Regarding `Cc1ccc(S(=O)(=O)N2CCOCC2)cc1C(=O)OCC(=O)N(Cc1ccccc1)C(C)C`, the inhibition turned out to be 0.48%.

`O=C(CNC(=O)c1cccs1)NCC(=O)OCc1ccc(Cl)cc1`: the inhibition turned out to be 15.7%.

As for `CCN(CC)S(=O)(=O)c1ccc(N2CCOCC2)c(NS(=O)(=O)c2ccc(OC)cc2)c1`, the inhibition is -8.38%.

As to `CCc1nc(NC(C)C)c2oc3ccccc3c2n1`, the inhibition came to 8.44%.

As for `Cc1nnc(N/N=C\c2ccc(-c3cccc(C(=O)O)c3)o2)n1N`, the inhibition came out at 12.4%.

Consider `Cc1nnc(N/N=C\c2ccc(-c3ccccc3[N+](=O)[O-])o2)n1N`, for which the inhibition was 63.6%.

Consider `CCOc1cc2c(cc1OCC)C(c1ccc(F)cc1)NCC2` (centres undefined), for which the inhibition came to 19.2%.

On to `CC(CNC(=O)c1ccc(OC2CCN(Cc3ccccn3)CC2)cc1)Oc1cccnc1` (centres undefined), for which the inhibition stood at 0.447%.

Turning to `COc1ccc(CNC(=O)CCCc2ccccc2)cc1`, the inhibition turned out to be 1.45%.

`COc1ccc(CCNC(=O)CCCc2ccccc2)cc1OC`: the inhibition came to 26.3%.

Regarding `CN(CC(=O)Nc1ccc(F)c(F)c1)S(=O)(=O)c1cccc2cccnc12`, the inhibition amounted to 0.37%.

As for `O=C(OCc1ccc(Cl)c(Cl)c1)c1cnccn1`, the inhibition turned out to be 4.21%.

For the compound `O=C(OCc1c(Cl)cccc1Cl)c1cnccn1`, the inhibition came out at 17.6%.

As to `N#Cc1ccc(COC(=O)c2ccccn2)cc1`, the inhibition turned out to be 55.2%.

Regarding `O=C(COC(=O)c1ccccn1)Nc1c(Cl)cccc1Cl`, the inhibition was found to be 8.09%.

For `COC(=O)c1ccc(OC(=O)c2ccccn2)cc1`, the inhibition is 42%.

In the case of `COC(=O)c1ccc(COC(=O)c2cnccn2)cc1`, the inhibition was 55.1%.

For `O=C(COC(=O)c1ccccn1)Nc1ccccc1Cl`, the inhibition worked out at 3.22%.

As for `O=C(OCc1c(Cl)cccc1Cl)c1cccnc1Cl`, the inhibition turned out to be 33.3%.

As for `O=C(c1cccs1)N1CCN(C2CCCCC2)CC1`, the inhibition came out at 14.6%.

As for `O=C(CSc1nnc(CNC(=O)c2ccccc2F)o1)NCC1CCCO1` (centres undefined), the inhibition is 4.55%.

On to `Cc1cc(C)c(C)c(C(=O)COC(=O)CNC(=O)CNC(=O)c2ccco2)c1C`, for which the inhibition was determined as 6.12%.

Turning to `CN(C)/C=N/c1cc(=O)[nH]c(=O)n1CC1CC1`, the inhibition was -0.07%.

In the case of `O=C(Oc1c(Cl)cc(Cl)c2cccnc12)N1CCCCC1`, the inhibition amounted to 22.4%.

For the compound `O=C(COc1ccc2ccccc2c1Br)N1CCCCC1`, the inhibition stood at 76.2%.

For `O=C(Oc1c(Br)cc(Br)c2cccnc12)N1CCCCC1`, the inhibition came out at 43.3%.

Regarding `CN1CCN(C(=O)COc2ccc3ccccc3c2Br)CC1`, the inhibition was 37.4%.

Turning to `O=C(COc1ccccc1F)Nc1c2c(nn1-c1ccccc1)CS(=O)(=O)C2`, the inhibition came out at 16.8%.

In the case of `Cc1ccc(OCC(O)Cn2c(N3CCOCC3)nc3c2c(=O)[nH]c(=O)n3C)cc1` (centres undefined), the inhibition is 14.4%.

As for `COc1cccc(/C=N/N2CCN(c3ccccc3OC)CC2)c1`, the inhibition worked out at 2.17%.

In the case of `CCCCC[C@@H]1C=C(C(=O)O)[C@H](c2ccc3c(c2)OCO3)N1S(=O)(=O)c1ccc(C)cc1`, the inhibition stood at 27.2%.

As for `COC(=O)C1ON2OC(C(=O)OC)C(C(=O)OC)C2C1CC(C)=O` (centres undefined), the inhibition is -1.62%.

As to `Cc1ccc(-c2nnc(C)c(N3CCOCC3)n2)cc1`, the inhibition turned out to be 7.79%.

`Cc1ccc(-c2nnc(C)c(N3CC(C)OC(C)C3)n2)cc1` (centres undefined): the inhibition came to 2.5%.

As for `CCOC(=O)C1=C(N)OC2=C(C(=O)CC(C)(C)C2)C1c1ccc(C)s1` (centres undefined), the inhibition was 64.3%.

In the case of `O=C(COC(=O)c1cccnc1Cl)NCCCc1ccccc1`, the inhibition turned out to be 27.7%.

Consider `COc1ncccc1-c1nnn(-c2ccccc2Br)n1`, for which the inhibition came out at 3.8%.

With `C#CCOc1ccc2c(c1)c(C(C)=O)c(C)n2Cc1ccccc1`, the inhibition was -5.53%.

On to `CCOC(=O)COc1ccc2c(c1)c(C(C)=O)c(C)n2-c1ccccc1`, for which the inhibition amounted to 19.1%.

Regarding `O=C(COc1ccc(F)cc1Br)NCc1ccccn1`, the inhibition is 28.1%.

`COc1ccc(S(=O)(=O)NCc2ccncc2)cc1NC(=O)c1ccc(Cl)cc1`: the inhibition is 5.22%.

As to `Cc1c(C(=O)O)[nH]c2c1C(=O)CC(c1ccccc1)C2` (centres undefined), the inhibition is 4.15%.

Turning to `Cc1oc2c(c(=O)c1C)C(=O)CC(c1ccccc1)C2` (centres undefined), the inhibition was -6.93%.

Consider `Cc1cc(Cl)ccc1N1C(=O)CC(NNC(=O)c2cccnc2)C1=O` (centres undefined), for which the inhibition was 5.86%.

On to `CCS(=O)(=O)N1CCC(NC(=O)C2CCCCC2)CC1`, for which the inhibition is -9.82%.

As to `CC(C)NC(=O)NNC(=O)c1cc(COc2cc(Cl)cc(Cl)c2)on1`, the inhibition came out at 31.8%.

Take `CC(=O)c1csc(COc2ccccc2)n1`: the inhibition is -0.92%.

Turning to `CCC(=O)NNC(=O)c1cc(COc2cc(Cl)cc(Cl)c2)on1`, the inhibition was 40%.

With `CCOC(=O)c1csc(NC(=O)COc2ccc(Cl)cc2Cl)n1`, the inhibition was determined as 80.3%.

On to `Cc1onc(-c2ccccc2)c1-c1csc(COc2ccccc2)n1`, for which the inhibition worked out at 33.1%.

`CCOC(=O)c1csc(-c2ccc(OC)c(OC)c2)n1`: the inhibition turned out to be 32.3%.

With `CCOC(=O)c1csc(N)n1`, the inhibition is -4.96%.

As for `CCOC(=O)c1csc(NC(C)=O)n1`, the inhibition is -1.23%.

Take `COc1ccc(OC)c(Nc2nc(N)nc(CSc3nnc(N)s3)n2)c1`: the inhibition was -6.45%.

Turning to `N#CC1(NC(=O)CSc2nnc(-c3ccccc3F)n2N)CCCCC1`, the inhibition was -6.24%.

As to `O=C(CCN1C(=O)C2CC=CCC2C1=O)NC1CCCCC1` (centres undefined), the inhibition is -1.44%.

Turning to `COc1ccc(-c2cn(-c3ccc(Cl)cc3)c3[n+]2CCCCC3)cc1`, the inhibition was found to be 10.6%.

`O=C(c1ccc(N2CC3CC(C2)c2cccc(=O)n2C3)c([N+](=O)[O-])c1)N1CCCC1` (centres undefined): the inhibition was -6.65%.

Turning to `O=C(C1=NN[C@@H]2C(=O)N(Cc3ccccc3)C(=O)[C@H]12)c1ccc(F)cc1`, the inhibition came to 5.43%.

Turning to `N#CCP(=S)(c1ccccc1)c1ccccc1`, the inhibition came to 24.1%.

On to `CCCNC(=O)C(Cc1ccccc1)NC(=O)c1ccc(-c2ccccc2)cc1` (centres undefined), for which the inhibition was determined as 4%.

In the case of `COc1ccc(CN(CC2CCC(C(=O)O)CC2)C(=S)Nc2cc(Cl)ccc2OC)cc1` (centres undefined), the inhibition worked out at 2.05%.
